Most compounds without a hit are left out; they make up all but 2.4% or so of the library.
D2 ag-1 – agonists of human D2 dopamine receptor; AID 485358; 340,000 compounds, 0.53% hits; HEK293 T-REx D2 cells, calcium flux agonist mode; activation, % at 2 µM; P14416;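 active means activation over 3 SD above normal in the single-dose calcium agonist read, cut at about 30% in these data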; further: 0% is about no effect
Target sequence (P14416 whole entry, looked up): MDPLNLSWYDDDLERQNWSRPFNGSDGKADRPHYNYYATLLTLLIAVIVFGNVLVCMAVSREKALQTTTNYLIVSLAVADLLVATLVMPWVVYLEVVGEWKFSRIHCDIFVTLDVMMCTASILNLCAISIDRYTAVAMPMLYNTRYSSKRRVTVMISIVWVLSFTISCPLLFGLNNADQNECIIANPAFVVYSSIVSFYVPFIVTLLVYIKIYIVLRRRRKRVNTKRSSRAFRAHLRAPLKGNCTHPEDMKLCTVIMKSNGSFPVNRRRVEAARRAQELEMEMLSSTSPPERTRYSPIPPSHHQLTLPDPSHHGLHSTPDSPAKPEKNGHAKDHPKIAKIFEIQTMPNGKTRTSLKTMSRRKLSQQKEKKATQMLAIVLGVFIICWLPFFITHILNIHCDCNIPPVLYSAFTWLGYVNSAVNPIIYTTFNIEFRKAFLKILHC
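Calcium-flux readout, 1 cycle/sec over 180 s following compound pin transfer, in inducible HEK293 Trex D2 cells (force-coupled); dopamine controls included. Positive calcium responses during this window marked compounds as potential agonists.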
D2 PAM-1 – positive allosteric modulators of human D2 dopamine receptor; P14416; HEK293 T-REx D2, calcium flux, EC20 dopamine potentiation; potentiation, % at 10 µM; 340,000 compounds, 0.34% hits; AID 485347;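 active means potentiation over 3 SD above the plate norm, cut at about 30% in these data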; further: 0% is about no effect
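Primary screen. Calcium kinetics in induced HEK293 T-REx D2 cells: compound pre-addition 180 s, EC20 dopamine, 180 s more.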
D2 antagonist – antagonizes the human D2 dopamine receptor. P14416. HEK293 TREx D2 cells, calcium flux, dopamine EC80. inhibition, % at 10 µM. 340,000 compounds, 2% hits; in the data active means inhibition above about 30%; inactive means below that, where a call was filed; further: 0% is about no effect
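Compounds are added to dye-loaded, induced HEK293 T-REx cells coupled to calcium release via D2; after a 3 min kinetic read an EC80 dopamine stimulus is given and fluorescence is recorded for 3 more min.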
D2 ag-2 – human D2 receptor agonism in beta-arrestin assay; P14416; DiscoveRx PathHunter D2 beta-arrestin, luminescence, 90 min; 100% = 57 uM dopamine signal; activation, % (concentration not given with the values); 360,000 compounds, 0.084% hits; AID 624465; in the data active means activation above about 40%
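Agonist mode: compounds alone added to overnight-plated D2 PathHunter cells for 90 min at 37 C, with 57 uM final dopamine (EC100) defining full response. Beta-arrestin recruitment detected by chemiluminescent reagent, read after 1 h at ambient temperature.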
D2 PAM-2 – potentiates the human D2 dopamine receptor allosterically. DiscoveRx D2 beta-arrestin cells, luminescence, 90 min; 100% = 57 uM dopamine signal. potentiation, % (test concentration not listed). 360,000 compounds, 0.23% hits; in the data active means potentiation above about 50%
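PathHunter beta-arrestin assay in DiscoveRx D2 cells. Compounds were added with an EC20 of dopamine (50 nM final) for 90 min at 37 deg C. Luminescence was read 1 h after detection reagent, with 57 uM dopamine as the EC100 control.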
* marks the source's active call; other numbers are inactive results.

For CC(=O)N1CCCC1c1nc2ccccc2n1Cc1ccccc1C (stereo unspecified) the results were D2 PAM-1 -10.
COc1ccc2ccccc2c1-c1sc(Nc2ccccc2)n[n+]1-c1ccc(F)cc1 was read as D2 ag-1 1, D2 PAM-1 -8, D2 antagonist 32*, D2 ag-2 -6 and D2 PAM-2 -31.
`COc1cc(OC)cc(C(=O)NCC(=O)Nc2ccc(OC)c(Cl)c2)c1` gave D2 ag-1 -1, D2 PAM-1 -20, D2 antagonist 37*, D2 ag-2 3 and D2 PAM-2 -17.
Screening COc1cc(/C=N/NC(=O)c2ccncc2)cc(OC)c1OC returned D2 ag-1 1, D2 PAM-1 5, D2 antagonist 3, D2 ag-2 2 and D2 PAM-2 1.
CCc1nc2nc(C)c(NS(=O)(=O)c3cccs3)c(=O)n2[nH]1 was read as D2 ag-1 -2, D2 PAM-1 51*, D2 antagonist 0, D2 ag-2 -4 and D2 PAM-2 -8.
`CCOc1cc(CNc2ncnc3nc[nH]c23)ccc1OC` gave D2 ag-1 -1, D2 PAM-1 -12, D2 antagonist 38*, D2 ag-2 -4 and D2 PAM-2 -2.
`Cc1cc(C(=O)NCCCN2CCN(c3cc(Cl)ccc3C)CC2)n(-c2ccccc2)n1` gave D2 ag-1 -2, D2 PAM-1 -28, D2 antagonist 47*, D2 ag-2 -1 and D2 PAM-2 -10.
`c1ccc(-c2nc(NCc3ccco3)c3oc4ccccc4c3n2)cc1` gave D2 ag-1 0, D2 PAM-1 33*, D2 antagonist -6, D2 ag-2 0 and D2 PAM-2 -7.
Screening CC(=O)Nc1ccc(N2Cc3ccccc3C2)cc1 returned D2 ag-1 1, D2 PAM-1 1, D2 antagonist -2, D2 ag-2 7 and D2 PAM-2 52*.
`CN(C)c1ccc(/C=N/NC(=O)CNC(=O)c2ccc3c(c2)OCCO3)cc1` gave D2 ag-1 0, D2 PAM-1 -1, D2 antagonist 10, D2 ag-2 -3 and D2 PAM-2 -6.
For CCOC(=O)c1cc(S(=O)(=O)NC2CCC(C)CC2)cn1C (stereo unspecified) the results were D2 ag-1 0, D2 PAM-1 99*, D2 antagonist -10, D2 ag-2 3 and D2 PAM-2 1.
Screening COc1ccc(OCC(=O)Nc2ccccc2C(=O)N2CCOCC2)cc1 returned D2 ag-1 -1, D2 PAM-1 36*, D2 antagonist -15, D2 ag-2 -5 and D2 PAM-2 -5.
Screening C/C(=N\NC(=O)c1ccc(Br)cc1)c1cccc(NC(=O)c2cccnc2)c1 returned D2 ag-1 -2, D2 PAM-1 -18, D2 antagonist 32*, D2 ag-2 0 and D2 PAM-2 -3.
Screening O=C(N/N=C/c1c(F)cccc1Cl)c1ccc(Cn2cc(Br)cn2)o1 returned D2 ag-1 -3, D2 PAM-1 -7, D2 antagonist -7, D2 ag-2 -4 and D2 PAM-2 -11.
Screening CCc1ccc(NC(=O)C(=O)NCCc2sc(-c3ccc(OC)c(OC)c3)nc2C)cc1 returned D2 ag-1 1 and D2 PAM-1 -3.
O=C(COC(=O)CNC(=O)c1ccccc1)Nc1ccc(F)c([N+](=O)[O-])c1 was read as D2 ag-1 0, D2 PAM-1 8, D2 antagonist 34*, D2 ag-2 -3 and D2 PAM-2 -6.
For O=C(Nc1cccc(C(F)(F)F)c1)c1ccc(Cn2cc(Br)cn2)o1 the results were D2 ag-1 2, D2 PAM-1 -17, D2 antagonist 35*, D2 ag-2 -3 and D2 PAM-2 -30.
`COc1ccc(C(CC(=O)O)NC(=O)C2CCCCC2)cc1` (stereo unspecified) gave D2 ag-1 1, D2 PAM-1 8, D2 antagonist 14, D2 ag-2 -2 and D2 PAM-2 -3.
Screening C[C@@H](CN1C2=NC[C@H](C)N2C[C@H]1Cc1ccc(O)cc1)NC(=O)CCC1CCCCC1 returned D2 ag-1 0, D2 PAM-1 -18, D2 antagonist 52*, D2 ag-2 -4 and D2 PAM-2 -33.
`O=C(O)c1cccc(-n2c(/C=C/c3cccc([N+](=O)[O-])c3)nc3ccccc3c2=O)c1` gave D2 ag-1 0, D2 PAM-1 10, D2 antagonist 11, D2 ag-2 -2 and D2 PAM-2 1.
For CN(C)c1ccc(CNC(=O)c2cnc3sc(N4CCOCC4)nn3c2=O)cc1 the results were D2 PAM-1 -4.
Screening CN(c1ccccc1)S(=O)(=O)c1cccc(NC(=O)CN2CCc3ccccc3C2)c1 returned D2 ag-1 28, D2 PAM-1 -13, D2 antagonist 33*, D2 ag-2 inconclusive and D2 PAM-2 16.
For Cc1c(NC(=O)COc2ccc3ccccc3c2)c(=O)n(-c2ccccc2)n1C the results were D2 ag-1 0, D2 PAM-1 35*, D2 antagonist 7, D2 ag-2 -3 and D2 PAM-2 -3.
CCSc1nnc(NC(=O)c2cc(C)on2)s1 was read as D2 ag-1 2, D2 antagonist 56*, D2 ag-2 -3 and D2 PAM-2 -7.
Screening Cc1ccc(C)c(N2CCN(S(=O)(=O)c3c(C(=O)N4CCC(C)CC4)c(C)n(C)c3C)CC2)c1 returned D2 ag-1 7 and D2 PAM-1 1.
Screening COc1ccc(S(=O)(=O)/C(C#N)=C/Nc2cccc(F)c2)cc1 returned D2 ag-1 0, D2 PAM-1 1, D2 antagonist -5, D2 ag-2 -1 and D2 PAM-2 4.
Screening CCOC(=O)Cc1ccc(NC(=O)N2CCc3c(sc4c3CCCC4)C2c2ccc(F)cc2)cc1 (stereo unspecified) returned D2 ag-1 0 and D2 PAM-1 -3.
Screening CC(=O)c1cccc(NC(=O)COC(=O)c2ccc3c(c2)OCCO3)c1 returned D2 ag-1 0, D2 PAM-1 -10, D2 antagonist 39*, D2 ag-2 -1 and D2 PAM-2 -15.
For O=C1N[C@@H](Cc2cnc[nH]2)C(=O)N2CCC[C@@H]12 the results were D2 ag-1 2, D2 PAM-1 -1, D2 antagonist 45*, D2 ag-2 -6 and D2 PAM-2 -5.
Screening Cc1ccc(C)c(C(=O)COC(=O)c2ccccc2N2C(=O)C3C4CCC(C4)C3C2=O)c1 (stereo unspecified) returned D2 ag-1 0, D2 PAM-1 41*, D2 antagonist -18, D2 ag-2 0 and D2 PAM-2 2.

Source: PubChem BioAssay
